From PubChem
Mdm2-MdmX inh – inhibitors of human Mdm2/MdmX interaction; O15151+Q00987; SaOS-2 split-luciferase Mdm2/MdmX complementation, luminescence; inhibition, % at 8 µM; hit rate 3% among 330,000; AID 485346;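 active means inhibition of at least 50% at 8 µM in the primary screen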
Target sequence (O15151 whole entry, looked up): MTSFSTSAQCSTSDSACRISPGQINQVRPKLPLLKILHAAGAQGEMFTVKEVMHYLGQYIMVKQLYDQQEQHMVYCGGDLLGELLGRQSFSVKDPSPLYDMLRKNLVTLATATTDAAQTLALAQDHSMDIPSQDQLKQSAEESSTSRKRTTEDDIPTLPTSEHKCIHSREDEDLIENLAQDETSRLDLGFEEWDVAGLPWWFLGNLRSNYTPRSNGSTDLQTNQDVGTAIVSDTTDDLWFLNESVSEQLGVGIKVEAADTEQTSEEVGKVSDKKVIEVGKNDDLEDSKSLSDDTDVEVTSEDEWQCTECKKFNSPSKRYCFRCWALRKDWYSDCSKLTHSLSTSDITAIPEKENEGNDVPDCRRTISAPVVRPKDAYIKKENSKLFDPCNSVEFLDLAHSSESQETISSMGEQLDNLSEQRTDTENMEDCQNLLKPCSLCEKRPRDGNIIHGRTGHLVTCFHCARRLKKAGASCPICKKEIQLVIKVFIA
Target sequence (Q00987 whole entry, looked up): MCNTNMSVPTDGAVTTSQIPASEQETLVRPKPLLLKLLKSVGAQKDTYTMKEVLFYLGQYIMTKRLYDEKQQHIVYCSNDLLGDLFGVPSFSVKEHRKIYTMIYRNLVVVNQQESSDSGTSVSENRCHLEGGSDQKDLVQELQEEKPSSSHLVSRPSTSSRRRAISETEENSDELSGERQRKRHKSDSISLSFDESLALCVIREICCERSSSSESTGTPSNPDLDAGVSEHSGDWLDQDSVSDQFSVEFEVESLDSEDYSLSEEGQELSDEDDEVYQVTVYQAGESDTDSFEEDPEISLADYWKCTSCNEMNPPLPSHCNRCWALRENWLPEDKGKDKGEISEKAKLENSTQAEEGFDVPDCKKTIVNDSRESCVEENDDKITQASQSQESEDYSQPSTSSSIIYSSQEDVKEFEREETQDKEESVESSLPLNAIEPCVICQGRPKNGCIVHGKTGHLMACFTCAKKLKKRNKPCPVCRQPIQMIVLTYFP
Jurkat NFkB inh – lowers PMA/ionomycin-induced NF-kB signal in Jurkat cells | PMA/ionomycin-induced NF-kB luciferase reporter, luminescence | inhibition, % at 4 µM | hit rate 0.53% among 330,000; in the data active means inhibition above about 50%
697 NFkB inh – inhibitors of the PMA/ionomycin-induced NF-kB reporter in 697 B cells; 697 B-cell NF-kB luciferase reporter, 16 h; inhibition, % at 4 µM; hit rate 0.33% among 330,000; in the data active means inhibition above about 35%
Gli-Sufu antag – Gli-Sufu pathway antagonism. hit rate 0.74% among 340,000. AID 588413. Sufu-KO-LIGHT fibroblasts, Gli luciferase reporter luminescence. inhibition, % at 5 µM;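 active means inhibition above about 55%, limit read from the data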;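 further: 0% = DMSO-treated cells and 100% = wells with medium but no cells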
Beta cell apopt – beta cell apoptosis inhibition | INS-1E cytokine-induced death, ATP luminescence, 48 h; percent of positive-control rescue, neutral wells zero | AID 435005 | protection from apoptosis, % (concentration not given with the values) | hit rate 0.8% among 300,000;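 active means Every replicate reaches about 75%, or at least half do and their mean reaches it too, limit read from the data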;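 further: 0% = cytokine-treated negative control wells and 100% = positive control rescue; higher means more ATP so stronger rescue from cytokine killing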
Jurkat NFkB conf – inhibitors of the PMA/ionomycin-induced NF-kB reporter in Jurkat cells, retest. shares compounds with Jurkat NFkB inh. inhibition, % at 4 µM. hit rate 27% among 2,700. Jurkat NF-kB luciferase, 16 h;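 active means inhibition reaching about 45% at 4 µM in either replicate, limit read from the data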;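 further: plate controls were PMA/ionomycin stimulated DMSO wells for no effect and unstimulated DMSO wells for full effect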
697 NFkB conf – inhibitors of the PMA/ionomycin-induced NF-kB reporter in 697 B cells, retest. 697 B-cell NF-kB luciferase, 16 h. AID 449746. inhibition, % at 4 µM. hit rate 35% among 2,000. shares compounds with 697 NFkB inh; in the data active means inhibition mostly above about 28%, no sharp cut-off; inactive means mostly below about 22%
Mdm2 MdmX conf – human Mdm2/MdmX binding inhibition, confirmed | shares compounds with Mdm2-MdmX inh | luminescent assay | inhibition, % at 8 µM | hit rate 55% among 10,000; in the data active means inhibition above about 40%
Full FLuc ctr – counter-screen for Mdm2/MdmX inhibitors: full-length luciferase | shares compounds with Mdm2-MdmX inh | SaOS-2 full-length luciferase counterscreen, luminescence | inhibition, % at 8 µM | hit rate 77% among 6,200;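 active means mean inhibition at 8 µM reaching about 37%, which flags the compound as non-specific, limit read from the data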;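 further: p53-null SaOS-2 cells with luciferase driven by a doxycycline-inducible promoter; compound on cells about two nights before reading with doxycycline added after day one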
An asterisk follows results filed as active; i = inactive; . = no result shown; + = active, no number. Hits are enriched below; roughly 4% of the tested compounds scored in any of these assays.

SMILES | Mdm2-MdmX inh | Jurkat NFkB inh | 697 NFkB inh | Gli-Sufu antag | Beta cell apopt | Jurkat NFkB conf | Mdm2 MdmX conf | Full FLuc ctr | others
N#C/C(=C\c1ccc(OCc2ccc(C(=O)O)cc2)cc1)C(=O)N1CCOCC1 | 55* | 66* | -25 | -134 | 4 | 60* | 44* | 21
O=C(C[n+]1cc(-c2ccc(Cl)cc2)n2c1CCCCC2)c1ccccc1 | -10 | -7 | -21 | 25 | 4 | . | . | .
CN1CCN(c2ccc(Cl)cc2NC(=O)CCN2C(=O)c3ccccc3C2=O)CC1 | 24 | 13 | 14 | -1 | 1 | . | . | .
O=C1CC(=O)Nc2cc(S(=O)(=O)Nc3ccc(F)cc3Cl)ccc2N1 | 7 | 7 | 13 | 1 | -8 | . | . | .
COc1cc2sc3ccc(-c4ccc(N(C)C)nc4)cc3c(=O)c2cc1OC | -21 | -159 | -161 | . | 41 | -79 | . | .
Cc1cc(NC(=O)c2ccc(NC(=O)C3CC3)cc2)no1 | -27 | -2 | -6 | -11 | . | . | . | .
COc1ccccc1C(=O)NC(CCSC)C(=O)NCCCn1nc(C)cc1C (configuration not stated) | -18 | 11 | 7 | -8 | . | . | . | .
COC(=O)c1sc2nc3c(cc2c1N)CCCC3 | -245 | -153 | -97 | -147 | . | -27 | . | .
Cc1ccc(NC(=O)CSc2nc3ccccc3c3nc4ccccc4n23)cc1 | 81* | 73* | 3 | 46 | 41 | 39 | 58* | 70*
CCc1ccc2oc(-c3ccc(OC)cc3)cc(=Nc3c(C)n(C)n(-c4ccccc4)c3=O)c2c1 | 45 | -232 | -236 | 4 | 11 | -115 | . | .
COc1cc(-c2noc(C)c2-c2ccc(N(C)C)nc2)cc(OC)c1OC | 86* | 71* | -97 | 53 | 42 | 58* | 79* | 88*
Cc1nc2ccc(C(=O)N3c4ccccc4CC3C)cc2s1 (configuration not stated) | 66* | 55* | -75 | 3 | 8 | 14 | 58* | 50*
Cc1nc(NCc2ccco2)c2c(C)c(C)sc2n1 | 100* | 70* | -281 | 14 | 28 | 58* | 96* | 54* | 697 NFkB conf=-43
CCCOc1ccc(/C=N/Nc2cc(N3CCOCC3)ncn2)c(O)c1 | 73* | 55* | -71 | 18 | 91* | 76* | 81* | 24
CCN1/C(=C/C(C)=C/c2sc3ccccc3[n+]2CC)Sc2ccccc21 | 97* | 93* | 49* | 90* | 110* | 78* | 100* | 15 | 697 NFkB conf=7
CSc1nccc(-c2nn(-c3ccc(C)cc3)ccc2=O)n1 | 51* | 58* | -4 | 2 | 2 | 49* | 73* | 59*
COc1cccc(-c2noc(-c3ccc4c(c3)OCO4)n2)c1 | -144 | -185 | -198 | -88 | 8 | -102 | . | .
C/C(=N\NC(=O)c1ccccc1[N+](=O)[O-])c1c(O)cc(C)oc1=O | 21 | 30 | -19 | -1 | -3 | . | . | .
COc1ccc(CCNCCN2CCOCC2)cc1 | 17 | 4 | 11 | 2 | . | . | . | .
N=c1c(C(=O)NC2CCCCC2)cc2c(=O)n3ccccc3nc2n1CCc1ccccc1 | 94* | 58* | 4 | 34 | 9 | -51 | 97* | 17
COc1ccc(CC(=O)Nc2cccc(-c3nnc(-c4cccc(C)c4)o3)c2)cc1OC | 93* | 51* | -83 | -16 | 106* | 61* | 61* | 41*
COc1cc(C(=O)Nc2ccc3c(c2)ncn3C)cc(OC)c1OC | 55* | 52* | -53 | . | 32 | 37 | 55* | 58*
CCCCCOC(=O)c1[nH]c2c(c1C)C(=O)CC(c1ccco1)C2 (configuration not stated) | 65* | 67* | -322 | 69* | -3 | 49* | 52* | 89* | 697 NFkB conf=7
C=CCNc1ncnc2c1cnn2-c1ccc(OC)cc1 | -80 | -154 | -130 | -109 | -2 | -80 | . | .
O=C(N/N=C(\c1ccccc1)c1cccnc1)c1cccc(F)c1 | 99* | 52* | -10 | 94* | 108* | 55* | 80* | 33
SMILES | Mdm2-MdmX inh | Jurkat NFkB inh | 697 NFkB inh | Gli-Sufu antag | Beta cell apopt | Jurkat NFkB conf | Mdm2 MdmX conf | Full FLuc ctr | others
COc1ccc(NS(=O)(=O)c2cc(NC(=O)c3sccc3C)ccc2N2CCOCC2)cc1 | 57* | 50* | -11 | -4 | 7 | 2 | 64* | 64*
COc1ccc(-c2[nH]ncc2CN2CCC(OCc3cccnc3)CC2)c(F)c1 | -34 | 9 | 4 | 20 | -5 | . | . | .
Cc1ccc(/C=N/NC(=O)C2COc3ccccc3O2)s1 (configuration not stated) | 53* | 59* | 8 | 1 | -1 | 48* | 76* | 57*
COC(=O)CSc1nc2cc(OC)ccc2cc1C#N | i | -166 | -137 | 4 | 4 | -94 | . | .
O=C1CC(c2ccccc2Br)c2cc3c(cc2N1)CCC3 (configuration not stated) | 58* | 55* | -47 | . | 4 | 12 | 62* | 56*
Cc1ccc(-c2nc3cc(C)ccc3o2)cc1 | -94 | -175 | -308 | -1 | -5 | -98 | . | . | 697 NFkB conf=-292
c1ccc2c(c1)CCN(c1ncnc3nc[nH]c13)C2 | 39 | 5 | 14 | -6 | -9 | . | . | .
O=C(Nc1ccc(Cl)c(Cl)c1)c1ccc2c(c1)OCO2 | -255 | -205 | -370 | -111 | 10 | -174 | . | . | 697 NFkB conf=-320
CCN(CC)c1ccc(NC(=O)c2ccccc2Br)cc1S(=O)(=O)Nc1ccccc1OC | -6 | 1 | -21 | 12 | 33 | . | . | .
O=C(COc1ccc2ccccc2c1)NNC(=O)Cc1ccccc1 | . | . | . | 0 | -3 | . | . | .
Cc1ccc(-n2c(C)cc(/C=c3/sc4nc5ccccc5n4c3=O)c2C)cc1 | 82* | 56* | -57 | 7 | 1 | 19 | 61* | 28
CCCCS(=O)(=O)/C=C\C=C/S(=O)(=O)CCCC | 94* | 90* | -131 | 34 | 85* | 63* | 99* | 51*
Cc1ccccc1OCC(O)CNC1CCC(NCC(O)COc2ccccc2C)CC1 (configuration not stated) | 100* | 97* | 26 | 26 | 113* | 35 | 100* | 52*
